sEH inhibitor = soluble epoxide hydrolase inhibitors, primary screen, biochemical, human sEH. inhibition, % at 2 µM. recombinant human sEH enzymatic activity assay. 91,000 compounds, 0.34% hits. AID 707, 2007. Bifunctional epoxide hydrolase 2 (Homo sapiens), P34913; in the data active = inhibition above about 80%
CYP2C9 act = human CYP2C9 activators, primary screen, biochemical, luminescence; Cytochrome P450 2C9 (Homo sapiens), P11712; recombinant CYP2C9, luciferin-H conversion; hits give high values; factor 1 = untreated enzyme, 0 = blocked; activation factor at 5 µM; 96,000 compounds, 1.4% hits; AID 1024, 2008;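 active = activation factor of 2 or more for CYP2C9 at a 5 µM dose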
sEH activator = soluble epoxide hydrolase activators, primary screen, biochemical, human sEH; activation, % at 2 µM; AID 717, 2007; purified human sEH enzymatic activity, activator screen; 91,000 compounds, 0.04% hits; Bifunctional epoxide hydrolase 2 (Homo sapiens), P34913; in the data active = activation above about 37%
CYP2C19 inhib = blockers of cytochrome P450 2C19 activity – biochemical, luminescence, ADME assay, primary screen | P33261 | CYP2C19 Supersomes, luciferin-H EGE luminescence, 30 min | inhibition, % at 5 µM | 96,000 compounds, 21% hits | AID 778, 2007;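 active = CYP2C19 inhibition above a set limit at 5 µM in the primary screen, cut at about 50% in these data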
Target sequence (P33261 whole entry, looked up): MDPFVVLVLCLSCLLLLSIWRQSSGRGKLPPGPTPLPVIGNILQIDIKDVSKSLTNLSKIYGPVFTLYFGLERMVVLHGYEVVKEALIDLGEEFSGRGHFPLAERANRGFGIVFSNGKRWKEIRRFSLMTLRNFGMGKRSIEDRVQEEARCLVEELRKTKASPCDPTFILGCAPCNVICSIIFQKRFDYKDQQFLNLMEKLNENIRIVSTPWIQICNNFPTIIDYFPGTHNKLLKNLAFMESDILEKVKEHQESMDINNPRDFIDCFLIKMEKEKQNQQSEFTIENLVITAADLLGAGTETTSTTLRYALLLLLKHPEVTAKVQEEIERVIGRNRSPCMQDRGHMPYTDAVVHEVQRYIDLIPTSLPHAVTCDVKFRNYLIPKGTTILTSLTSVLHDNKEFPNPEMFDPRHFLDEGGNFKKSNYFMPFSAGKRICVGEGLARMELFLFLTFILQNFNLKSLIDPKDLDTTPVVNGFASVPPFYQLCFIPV
CYP2C9 inh = blockers of cytochrome P450 2C9 activity – biochemical, luminescence, ADME assay, primary screen | CYP2C9 Supersomes, luciferin-H conversion | inhibition, % at 5 µM | 96,000 compounds, 20% hits | AID 777, 2007;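 active = blocking of liver enzyme CYP2C9 beyond about 50% at 5 µM, limit read from the data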
CYP2C19 activ = human CYP2C19 activators, primary screen, biochemical, luminescence. recombinant CYP2C19, luciferin-H EGE luminescence; hits give high values; 0 = fully inhibited enzyme, 1 = untreated enzyme. 96,000 tested, under 10 active. Cytochrome P450 2C19 (Homo sapiens), P33261. activation factor at 5 µM;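 active = activation factor of at least 2 at 5 µM in the primary screen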
A number is an active result; – = inactive; · = no result given. Shown are actives, neighbours in structure and some others; about 27% of the full set was active somewhere.

SMILES	sEH inhibitor	CYP2C9 act	sEH activator	CYP2C19 inhib	CYP2C9 inh	CYP2C19 activ
CC1CC(C(F)(F)C(F)(F)F)n2nc(C(=O)O)cc2N1 (stereo not given)	·	–	·	–	–	–
CC(C)C(=O)N(Cc1cc2ccccc2[nH]c1=O)C(C)C	–	–	–	–	–	–
CCOC(=O)Cc1cnc(NC(=O)c2ccccc2)s1	–	–	–	94	84	–
Cc1ccccc1NS(=O)(=O)c1cccc(-c2nnc(-c3ccccc3)o2)c1	–	–	–	–	–	–
Cc1ccc(-c2nnc3ccc(SCC(=O)Nc4cc(C)on4)nn23)cc1	–	–	–	–	50	–
Cc1cccc2cc(CN(Cc3ccc(F)cc3)C(=O)N3CCOCC3)c3nnnn3c12	–	–	–	–	–	–
O=C(c1ccc([N+](=O)[O-])cc1)N(Cc1ccc(Br)cc1)N1C(=O)CCCC1=O	–	–	–	73	–	–
CCOC(=O)N1CCN(Cc2ccccn2)CC1	–	–	–	–	–	–
COc1ccc(Oc2nnc(-c3ccccc3)cc2C#N)cc1	–	–	–	–	–	–
O=C1NCC2=C1C(c1ccc(Br)cc1)Nc1ccccc1N2 (stereo not given)	–	–	–	–	55	–
CN(NC(N)=O)c1ncc(C(F)(F)F)cc1Cl	–	–	–	–	–	–
Cc1c(Cl)c(C(F)(F)F)nn1CC(=O)N1CCSCC1	–	·	–	·	·	·
CCOc1ccc(C2C(C#N)=C(N)Oc3cc(C)n(CCN4CCOCC4)c(=O)c32)cc1OCC (stereo not given)	·	–	·	–	–	–
N#Cc1nc(COc2ccccc2F)oc1NCCCn1ccnc1	–	–	–	97	90	–
CCC(C)NC(=O)c1ccccc1NC(=O)c1ccc(CSc2ccc(C)cc2)cc1 (stereo not given)	–	–	–	–	–	–
COC(=O)c1cn(NC(=O)c2ccncc2)c(=O)c2ccccc12	·	–	·	–	62	–
CCc1c(C)c2nncn2[nH]c1=O	–	–	–	–	–	–
CC(Oc1ccc(F)cc1)C(=O)Nc1sc2c(c1C(=O)NCc1cccnc1)CCCC2 (stereo not given)	–	–	–	78	94	–
CS(=O)(=O)N(CC(=O)NCc1ccco1)c1ccc(Cl)c(C(F)(F)F)c1	–	–	–	–	–	–
COc1cccc(C(=O)Nc2ccc(C)cc2)c1	–	–	–	–	–	–
CC(=O)N1CCc2cc(S(=O)(=O)NC(Cc3ccccc3)C(=O)NC3CCCCCC3)ccc21 (stereo not given)	–	–	–	–	53.0	–
CN(C)c1nc(SCc2ccc(Cl)cc2)nc2c1CCCC2	–	–	–	69	86	–
O=C1c2ccccc2C(=O)N1CCCCSc1nnnn1-c1ccccc1	·	–	·	–	51	–
O=C(NCC1CCCO1)c1cc(-c2ccccc2)on1 (stereo not given)	–	2.6	–	–	–	–
Cc1nc2cc(NC(=O)N3CCN(c4ccccn4)CC3)ccc2o1	–	–	–	–	–	–
SMILES	sEH inhibitor	CYP2C9 act	sEH activator	CYP2C19 inhib	CYP2C9 inh	CYP2C19 activ
Cc1ccc(Nc2nc(=O)c3cccnc3s2)cc1	–	–	–	93.9	81.6	–
COc1ccc(OC)c(Nc2nc(N)nc(CSc3nnc(-c4ccncc4)o3)n2)c1	–	–	–	–	–	–
O=C(Nc1ccc2oc(-c3ccccc3)nc2c1)c1ccc2c(c1)OCCO2	–	–	–	53	66	–
O=C(CSc1nc(-c2ccco2)cc(C(F)(F)F)n1)N1CCN(c2ccc(Cl)cc2)CC1	–	·	–	·	·	·
Cc1cc(NC(=O)CSc2nc3c(c(=O)n2-c2ccccc2)SC(C)C3)no1 (stereo not given)	·	–	·	–	–	–
CC(C)OC(=O)CSc1nnc(-c2ccc(O)cc2)n1Cc1ccccc1	–	–	–	64.0	–	–
c1ccc(SCc2nc3ccccc3[nH]2)nc1	–	–	–	90	–	–
COc1ccc(-c2noc(CCC(=O)NCc3cccnc3)n2)cc1	·	–	·	50	74	–
CN1CCN(S(=O)(=O)c2cccc(S(=O)(=O)c3ccc(Cl)cc3)c2)CC1	–	2.1	–	–	–	–
COc1cc(Br)cc(CN2CCN(C/C=C/c3ccccc3)CC2)c1O	–	–	–	60.4	–	–
COc1ccc(C)cc1NC(=O)C1CCCN1C(=O)OCc1ccccc1 (stereo not given)	·	–	·	–	–	–
Cc1ccc2[nH]c(=O)c(CN(Cc3ccc4c(c3)OCO4)Cc3nnnn3C3CCCC3)cc2c1	·	–	·	–	61	–
c1ccc(C[n+]2csc3ccccc32)cc1	–	–	–	–	55	–
Cc1ccccc1C(NC(N)=O)c1ccccc1 (stereo not given)	–	–	–	95	–	–
CC(OC(=O)CN1C(=O)NC(C)(C)C1=O)C(=O)c1ccccc1 (stereo not given)	–	–	–	60	–	–
OCC12COC(c3ccccc3)N1C(c1ccccc1)OC2 (stereo not given)	–	–	–	69	–	–
COc1ccc(Cl)cc1NC(=O)N(C)Cc1c(C)nn(C)c1C	–	2.4	–	86	–	–
COc1ccc(C2C3=C(CC(C)(C)CC3=O)Nc3c2c(=O)[nH]c2nc(C)nn32)cc1 (stereo not given)	–	–	–	–	–	–
COC(=O)CC1SCCNC1=O (stereo not given)	–	–	–	–	–	–
Cc1cccc(C)c1OCCCCn1cnc2ccccc2c1=O	–	–	–	–	53	–
CCCc1nnc2n1N=C(c1ccc(-c3cc(Cl)ccc3Cl)o1)CS2	–	·	–	·	·	·
O=C(CCc1ccc(S(=O)(=O)N2CCOCC2)cc1)Oc1ccccc1	–	–	–	–	–	–
CCOC(=O)c1c(C)cccc1OCC(N)=O	–	·	–	·	·	·
CCOC(=O)c1c(C)[nH]c(C)c1C(=O)COC(=O)CNC(=O)c1ccc(OCC)cc1	–	–	–	53.4	–	–
CCn1c(SCc2nc(-c3ccccc3)no2)nnc1-c1cccs1	–	–	–	51	52	–
CCn1c(SCC(=O)NCCc2ccccc2)nc2c(c1=O)SC(C)C2 (stereo not given)	·	–	·	76	92	–
Cc1cc(C)cc(N(C(=O)CNC(=O)c2cccs2)C(C(=O)NC2CCCC2)c2cccnc2)c1 (stereo not given)	–	–	–	–	–	–
CSc1nc(C)c(CCOC(=O)c2cccc(C)c2)c(=O)[nH]1	–	–	–	–	–	–
O=C(NCC1OCCc2ccccc21)c1ccco1 (stereo not given)	–	–	–	–	–	–
Cc1csc(SCC(=O)NC23CC4CC(CC(C4)C2)C3)n1	–	–	–	–	–	–
